Only a selection was taken, and hits are over-represented in it overall.
NOMO-1 viab: STK33 inhibitor candidate reducing NOMO-1 cell viability; NOMO-1 AML viability, CellTiter-Glo luminescence, 72 h; inhibition, % (concentration not given with the values); 37,000 tested, 7.5% active; AID 2330; in the data active means inhibition above about 80%
mut p53 react: re-activators of the mutant p53 pathway; SW480 PUMA-promoter luciferase, p53 mutant reactivation; activation, % at 9.98 µM; 28,000 tested, 1.5% active; in the data active means activation above about 52%
MITF inh: MITF inhibition; 37,000 tested, 0.28% active; AID 2240; TRPM1 promoter luciferase, luminescence, 24 h; inhibition, % (no concentration beside the values); in the data active means inhibition above about 85%;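 further: human melanocyte line stably carrying TRPM1 promoter luciferase reporter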
STK33 kin inh: inhibitors of human STK33 kinase | Q9BYT3 | ADP-Glo luminescence, MBP substrate | inhibition, % at 12.5 µM | 27,000 tested, 0.44% active; in the data active means inhibition above about 20%
Target sequence (Q9BYT3 whole entry, looked up): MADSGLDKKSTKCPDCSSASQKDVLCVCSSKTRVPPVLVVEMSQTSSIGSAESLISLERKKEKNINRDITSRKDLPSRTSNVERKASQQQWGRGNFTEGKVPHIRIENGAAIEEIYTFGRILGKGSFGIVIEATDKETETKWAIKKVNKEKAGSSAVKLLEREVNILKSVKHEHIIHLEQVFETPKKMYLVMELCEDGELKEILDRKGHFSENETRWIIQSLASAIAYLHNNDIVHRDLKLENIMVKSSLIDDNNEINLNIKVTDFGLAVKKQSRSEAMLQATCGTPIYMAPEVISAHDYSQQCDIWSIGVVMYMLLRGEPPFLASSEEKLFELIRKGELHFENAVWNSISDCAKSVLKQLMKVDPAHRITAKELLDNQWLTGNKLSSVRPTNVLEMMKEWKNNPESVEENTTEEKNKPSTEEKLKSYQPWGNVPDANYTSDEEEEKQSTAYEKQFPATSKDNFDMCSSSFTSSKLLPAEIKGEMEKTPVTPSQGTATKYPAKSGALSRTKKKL
Numbers without * were called inactive; ? = inconclusive; · = no result shown.

SMILES	NOMO-1 viab	mut p53 react	MITF inh	STK33 kin inh
C[C@H]1CN([C@@H](C)CO)C(=O)c2cc(NC(=O)Nc3ccc(C(F)(F)F)cc3)ccc2O[C@H]1CN(C)Cc1ccccc1	103*	·	30	-1
C[C@H]1CN([C@@H](C)CO)C(=O)Cc2cc(NC(=O)Cc3cn(C)c4ccccc34)ccc2O[C@H]1CN(C)Cc1ccc(C(F)(F)F)cc1	83*	·	28	2
C=CC(C)(CC/C=C(\C)C(=O)O)O[C@@H]1O[C@H](C)[C@@H](O)[C@H](O)[C@H]1O (some centres not stated)	·	24	·	-4
COc1ccc(S(=O)(=O)Nc2cccc3c2O[C@@H](CN(C)Cc2ccc(C(=O)Nc4ccccc4N)cc2)[C@@H](C)CN([C@H](C)CO)C3=O)cc1	110*	·	34	·
CCOC(=O)CCS(=O)(=O)c1nc(-c2ccccc2)cc(C(F)(F)F)n1	115*	-87	61	1
COc1ccc(-c2nc(SCC(=O)Nc3cccc(C(F)(F)F)c3)n[nH]2)cc1	9	-9	20	3
C[C@@H]1CN([C@H](C)CO)C(=O)c2cc(N(C)C)ccc2O[C@H]1CN(C)Cc1ccc(Cl)c(Cl)c1	97*	·	9	·
Cc1ccc(N(CC(N)=O)S(=O)(=O)c2ccc(Cl)cc2)cc1	-23	-19	6	2
CN1/C(=C2/SC(=S)N(c3ccccc3)C2=O)Sc2ccccc21	14	·	-11	·
CCC(C)c1ccccc1OCC(=O)Nc1ccccc1C#N (configuration not stated)	58	-24	3	-2
O[C@H]1[C@H]2c3cc4c(cc3CN3CCC(=C[C@@H]1O)[C@H]23)OCO4	142*	-73	62	2
CS(=O)(=O)N(CC(=O)Nc1ccc(I)cc1)c1ccc(Cl)c(Cl)c1	90*	-13	?	1
Cc1ccc(S(=O)(=O)N2c3ccccc3C(C)(c3ccccc3)CC2(C)C)cc1 (configuration not stated)	108*	·	41	·
O=C(CSc1nc(O)cc(=O)n1-c1ccccc1)Nc1ccc2ccccc2c1	14	3	3	-1
Cc1cc(C)c(NC(=O)CSc2nc(O)cc(=O)[nH]2)c(C)c1	5	-11	-5	1
C[C@H](CO)N1C[C@H](C)[C@@H](CN(C)Cc2ccccc2)Oc2c(NC(=O)Nc3ccc(F)cc3)cccc2C1=O	98*	0	-10	·
C[C@H]1CN([C@@H](C)CO)C(=O)c2cccc(NC(=O)C3CCCCC3)c2O[C@@H]1CN(C)Cc1ccc(C(F)(F)F)cc1	91*	·	-13	·
C[C@H](CO)N1C[C@H](C)[C@H](CN(C)CC2CC2)Oc2ccc(NC(=O)CCCCCC(=O)Nc3ccccc3N)cc2CC1=O	140*	·	-7	·
C[C@H](CO)N1C[C@H](C)[C@H](CN(C)Cc2ccc(C(F)(F)F)cc2)Oc2c(NC(=O)Nc3ccc(C(F)(F)F)cc3)cccc2C1=O	110*	·	21	·
O=C(CSc1nc(-c2ccccc2)cc(C(F)(F)F)n1)Nc1ccc(F)cc1	34	-24	11	0
CCC(=O)Nc1cccc(NC(=O)COc2ccc3ccccc3c2)c1	21	94*	2	0
CCCCCCCCCC/C=C\CCCCCCCc1cccc(O)c1C(=O)O	119*	·	81	-13
COc1ccc(OCC(=O)Nc2ccc3oc(-c4cccc(Br)c4)nc3c2)cc1	5	43	-73	6
C[C@H](CO)N1C[C@H](C)[C@H](CN(C)Cc2ccc(C(=O)Nc3ccccc3N)cc2)Oc2ccc(NC(=O)Cn3cnnn3)cc2CC1=O	97*	·	0	·
Cc1nn(C(C)(C)C)c(OC(=O)c2cccc(Br)c2)c1S(=O)(=O)c1ccccc1	119*	-44	52	0
SMILES	NOMO-1 viab	mut p53 react	MITF inh	STK33 kin inh
CC(CN1CCN(Cc2ccccc2)CC1)N(C(=O)c1ccc(C(C)(C)C)cc1)c1ccccn1 (configuration not stated)	45	·	20	-2
COc1ccc(Cl)cc1NC(=O)COc1ccccc1OC	23	99*	-41	3
C[C@@H]1C[C@H]2OCC3=CCC[C@H]([C@]1(CC(O)c1ccoc1)C(=O)O)[C@]32CO (some centres not stated)	120*	·	19	0
C[C@@H]1CN([C@@H](C)CO)C(=O)c2cc(NC(=O)NC3CCCCC3)ccc2O[C@@H]1CN(C)Cc1ccc(-c2ccccc2)cc1	117*	·	9	1
COc1ccc(NC(=O)Nc2ccc3c(c2)C(=O)N([C@H](C)CO)C[C@H](C)[C@H](CN(C)Cc2ccc(Cl)c(Cl)c2)OCCCC[C@H](C)O3)cc1	·	-28	·	·
CNC(=O)C(=O)NCCc1c[nH]c2ccccc12	-11	-16	-16	1
OCc1nc(-c2cc(C(F)(F)F)cc(C(F)(F)F)c2)cs1	33	·	-7	·
O=C(CSc1ncnc2sc3c(c12)CCC3)Nc1cccc(-c2nc3ccccc3s2)c1	23	80*	-69	-1
C[C@H]1CN([C@@H](C)CO)C(=O)c2cccc(NC(=O)Nc3ccc4c(c3)OCO4)c2O[C@@H]1CN(C)C(=O)Nc1ccc2c(c1)OCO2	41	·	-22	·
COc1ccc(NC(=O)c2ccc3c(=O)n(CCc4ccccc4)c(=S)[nH]c3c2)cc1	-8	·	-5	-2
COc1cc(O)c(CC=C(C)C)cc1C(=O)/C=C/c1ccc(O)c(CC=C(C)C)c1	86*	-12	2	0
Cc1cc(Cl)ccc1NC(=O)CN1CCC(C(N)=O)(N2CCCCC2)CC1	-14	4	-1	1
Cc1ccc(NC(=O)CN(c2cccc(F)c2)S(C)(=O)=O)cc1Cl	15	0	13	2
COc1ccc(-c2cc(=O)c3c(OC)c(OC)c(OC)c(OC)c3o2)cc1OC	28	·	-27	4
COc1ccc(OC)c(S(=O)(=O)N2CCC(C(=O)Nc3ccc(Oc4ccccc4)cc3)CC2)c1	45	-28	53	1
CC(=O)c1c(C)nc(-c2ccc(Cl)cc2)nc1NC(=O)Cc1ccccc1	38	-13	29	-12
C[C@@H]1CCCCO[C@@H](CN(C)S(=O)(=O)c2ccc(Cl)cc2)[C@@H](C)CN([C@H](C)CO)C(=O)c2cc(NC(=O)Nc3ccc(C(F)(F)F)cc3)ccc2O1	23	·	0	1
O=C(NC1=NCCS1)c1cc2ccccc2o1	13	·	72	3
CCOc1ccc(Oc2nc(N3CCOCC3)nc(N3CCOCC3)n2)nn1	24	10	-29	-2
c1ccc(-c2oc3ncnc(NCCN4CCOCC4)c3c2-c2ccccc2)cc1	39	-15	-3	3
COc1ccc2c(=O)cc(-c3ccccc3)oc2c1	22	81*	-109	8
C[C@@H]1CC[C@H](O)/C=C/C(=O)O[C@H](C)CC[C@H](O)/C=C/C(=O)O1	108*	·	12	-2
C[C@@H]1CN([C@@H](C)CO)C(=O)c2cc(NC(=O)Nc3ccc(C(F)(F)F)cc3)ccc2O[C@H]1CN(C)Cc1ccc(Oc2ccccc2)cc1	118*	·	60	3
C[C@@H]1CCCCO[C@@H](CN(C)Cc2ccc(Cl)c(Cl)c2)[C@@H](C)CN([C@H](C)CO)C(=O)c2cc(NC(=O)NC3CCCCC3)ccc2O1	112*	·	25	4
C[C@@H]1CN([C@@H](C)CO)C(=O)c2cccc(NC(=O)CCCCCC(=O)Nc3ccccc3N)c2O[C@H]1CN(C)Cc1ccc(Cl)c(Cl)c1	138*	·	80	·
CCc1ccc(OCC(=O)Nc2ccccc2C#N)cc1	17	64*	-66	1

Screens (PubChem)
